Measured values taken from PubChem BioAssay (NCATS).
Results filed as inconclusive are left out. Unmarked numbers belong to inactive results. Activity calls are given as the source filed them. The call rests on the fitted dose curve; in most records, active means well fitted inhibition curve with a large enough effect; inconclusive means small, poorly fitted or top-dose-only effect; inactive means no such curve, though single readings can be large or run the other way.

target: Retinaldehyde dehydrogenase 3 (Homo sapiens) (UniProt P47895); test: qHTS for Inhibitors of the Aldehyde Dehydrogenase Family (ALDH1A3) Primary screen (AID 2061315); details: ALDH inhibition qHTS; series mostly up to 56 µM; activity change, negative = inhibition: at the top concentration;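 further: plate controls were DMSO vehicle for no effect and reference inhibitor for full effect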

SMILES | activity change, negative = inhibition [%] | Potency
CC(=O)c1ccc(O[C@@H]2O[C@H](CO)[C@@H](O)[C@H](O)[C@H]2O)cc1 | 6.41 | –
CCCCNc1nc(C)nc2c1nc(-c1ccccc1)n2CCN1CCCCC1 | 7.39 | –
COc1cc(C2Nc3ccccc3C(=O)N2Cc2ccccc2)ccc1OCc1ccc(NC(C)=O)cc1 (stereo not given) | -6.02 | –
Cc1cccc(-n2cnc3cc(C(=O)N4CCCCCC4)ccc32)c1 | -2.99 | –
COc1ccc(-c2csc3ncnc(Sc4nnnn4C)c23)cc1 | -8.57 | –
Cc1ccc(C(=O)N2CCc3cc(-c4nc(NC(=O)Cc5ccc6c(c5)OCO6)sc4C)ccc32)cc1 | 1.95 | –
CCC(=O)NC(C)c1cc(Cl)c2cccnc2c1O (stereo not given) | 3.13 | –
O=C(Nc1nc(-c2ccccc2)cs1)c1ccccc1 | -3.86 | –
Cc1ccc(OCCn2c(CCNC(=O)/C=C/c3ccccc3)nc3ccccc32)cc1 | 1.74 | –
Cc1ccc(CCCn2c(CCNC(=O)C3CCCCC3)nc3ccccc32)cc1 | 2.75 | –
FC(F)(F)c1cc(-c2nc3ccccc3s2)cc(C(F)(F)F)c1 | -24.5 | –
Cc1cc(C)nc(NC(=S)N2CCN(c3cc(Cl)c(Cl)cc3Cl)CC2)c1 | -8.86 | –
COC(=O)c1cncc(NC(=O)c2cccs2)c1 | -27.5 | –
O=C(O)C1CCC(C(=O)Nc2ccc([S+](=O)([O-])Nc3nccs3)cc2)CC1 (stereo not given) | -15.5 | –
CC(=O)Oc1ccc(C2(c3ccc(OC(C)=O)cc3)Oc3ccccc3NC2=O)cc1 | -6.37 | –
O=C1c2ccccc2NC(c2ccccc2O)N1Cc1ccccc1 (stereo not given) | -17.8 | –
COc1cccc(C2c3c(ncn(-c4ccccc4Cl)c3=N)Oc3ccc4ccccc4c32)c1 (stereo not given) | -0.886 | –
Cc1cc(F)ccc1S(=O)(=O)Nc1cnccc1C(=O)Nc1nc(-c2ccccc2)cs1 | – | inactive
Cc1noc(C)c1-c1ccc2ncnc(NCC3CCCCN3C)c2c1 (stereo not given) | -6.55 | –
Cc1ccc(-c2nnc(N3CCC(C(N)=O)CC3)s2)cc1 | 10.6 | –

SMILES | activity change, negative = inhibition [%] | Potency
COc1cc(O)c(C(CC(=O)N2CCCCC2)c2ccc3c(c2)OCO3)c(OC)c1 (stereo not given) | 2.26 | –
NC(=O)C1CCN(c2cc(-c3ccc4c(c3)OCCCO4)ncn2)CC1 | -7.23 | –
Fc1cc(Nc2nc(-c3ccncc3)nc3ccccc23)ccc1-n1cncn1 | – | inactive
CC(=O)Nc1sc2c(c1-c1cccc(N(C)C)c1)CCNC2 | -18.4 | –
O=[S+]([O-])(Nc1nccs1)c1ccc(NCc2cc(Cl)cc(Br)c2O)cc1 | 8 | –
O=S(=O)(Nc1nc(CN2CCOCC2)nc2sc3c(c12)CCCC3)c1ccc2ccccc2c1 | 22 | –
COc1ccc([S+](=O)([O-])N2CCCN([S+](=O)([O-])c3ccc(OC)c(NC(C)=O)c3)CC2)cc1NC(C)=O | 0.509 | –
CCCCc1ccc(-c2ccc(=O)n(CC(=O)NCCc3ccccc3)n2)cc1 | -2.25 | –
COc1cc(N2CCN(C(=S)Nc3cc(C)cc(C)n3)CC2)cc(C(F)(F)F)c1 | 14.8 | –
COc1ccccc1-c1csc2ncnc(Sc3nnnn3C)c12 | -0.0076 | –
O=C(COC(=O)CNC(=O)c1ccccc1Cl)Nc1cc(C(F)(F)F)ccc1Cl | 22 | –
COc1ccc(NC(=O)CN2C(=O)N/C(=C\c3cccn3-c3ccc(C(=O)NC#N)cc3)C2=O)cc1 | 38.5 | –
Cc1cc(C)nc(NC(=S)N2CCN(c3ccc4occc4c3)CC2)c1 | 12.2 | –
O=C1CCc2cc(S(=O)(=O)Nc3cccc(F)c3)ccc2N1 | -4.43 | –
O=C1CCCC2=C1C(c1ccc(F)cc1)N=C(Nc1nc3ccccc3o1)N2 (stereo not given) | 20.2 | –
Cc1ccc(S(=O)(=O)Nc2cnccc2C(=O)Nc2ccc(C#N)cc2)cc1 | 28.5 | –
Cc1cc(-c2cc(O)ccc2Cl)cc2nnc(Nc3ccc(OCCN4CCCC4)cc3)nc12 | -12.7 | –
COc1nccc(-c2nc(Nc3ccc(F)c(F)c3)c3ccccc3n2)c1OC | -0.246 | –
COc1cccc(C2c3c(ncn(-c4cccc(Cl)c4)c3=N)Oc3ccc4ccccc4c32)c1 (stereo not given) | -8.21 | –
COc1ccc(C2N=C(Nc3nc4ccccc4o3)NC3=C2C(=O)CCC3)cc1 (stereo not given) | 9.75 | –
